Bioassay records from PubChem.
PLCb3 inh: blocks human PLC-beta3 enzyme activity; Q01970; Purified PLC-beta3, fluorogenic substrate, fluorescence; inhibition, % at 12.2 µM; 0.18% of 370,000 active; AID 720704; in the data active = inhibition above about 11%;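 also: 0% = median of compound wells on plate and 100% = full blocker control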
HIF act: HIF pathway transcriptional activation | U2OS HRE-luciferase reporter, luminescence; normalized: DMSO 0%, desferrioxamine 100% | 0.32% of 300,000 active | activation, % at 7.5 µM (by protocol) | AID 1910;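 active = mean activation of at least 10% of the iron chelator positive control signal, with at least half of replicates also reaching 10%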
AHR act: activators of human aryl hydrocarbon receptor. P35869. AHR-responsive luciferase reporter cells, luminescence. activation, % at 5 µM. 2.5% of 320,000 active. AID 2796; in the data active = activation above about 47%;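 also: 0% = vehicle wells and 100% = reference agonist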
PLCg1 inh: blocks human PLC-gamma1 enzyme activity. P19174. purified PLC-gamma1, fluorogenic substrate, fluorescence. inhibition, % at 12.2 µM. 0.84% of 370,000 active. AID 720700; in the data active = inhibition above about 9.5%
Yeast superoxide: caloric restriction mimetics inhibiting age-related superoxide in yeast | S. cerevisiae aged cells, superoxide DHE fluorescence; stronger effect = lower value | superoxide response (% of plate mean), % at 10 µM | 0.18% of 330,000 active;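 active = superoxide response under a set limit, about three screen SD below normal, cut at about 65% in these data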;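 also: yeast aged for seven days with compound at 30 °C before DHE staining; 100% = average MFI of all compound-treated wells on the plate with controls excluded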
HGIII-sPLA2 inh: Blocks human group III sPLA2 activity. Q9NZ20. inhibition, % at 12.2 µM. QFRET BODIPY PC-A2 liposome hydrolysis, fluorescence. AID 743126. 0.56% of 370,000 active;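 active = inhibition above mean plus 3 SD of compounds lying within the high and low control bounds, cut at about 19% in these data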;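 also: 0% = median of test compound wells and 100% = no enzyme DMSO wells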
Target sequence (Q9NZ20 whole entry, looked up): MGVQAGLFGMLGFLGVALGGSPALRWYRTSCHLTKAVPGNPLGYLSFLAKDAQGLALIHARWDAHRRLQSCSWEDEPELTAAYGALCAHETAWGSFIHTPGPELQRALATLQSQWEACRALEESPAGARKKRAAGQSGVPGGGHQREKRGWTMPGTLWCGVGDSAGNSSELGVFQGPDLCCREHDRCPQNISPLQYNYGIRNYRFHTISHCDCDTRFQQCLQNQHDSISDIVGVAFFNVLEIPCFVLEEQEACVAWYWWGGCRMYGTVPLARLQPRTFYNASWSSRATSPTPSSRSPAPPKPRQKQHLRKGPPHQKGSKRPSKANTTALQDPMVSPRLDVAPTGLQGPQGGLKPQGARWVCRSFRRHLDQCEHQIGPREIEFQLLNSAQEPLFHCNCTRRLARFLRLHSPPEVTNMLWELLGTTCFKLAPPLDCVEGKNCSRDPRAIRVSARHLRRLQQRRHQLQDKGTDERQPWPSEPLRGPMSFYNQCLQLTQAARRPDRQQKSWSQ
sPLA2 confirm: human GIII-sPLA2 inhibition, confirmation. AID 743280. recombinant hGIII-sPLA2, BODIPY PC-A2 QFRET fluorescence. shares compounds with HGIII-sPLA2 inh. inhibition, % at 12.2 µM. 34% of 2,000 active;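 active = mean inhibition across triplicates above the hit cutoff set in the earlier primary screen, cut at about 19% in these data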;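 also: 0% = enzyme with DMSO and 100% = DMSO wells lacking enzyme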
BODIPY interf: counter-screen for HGIII-sPLA2 inhibitors: 535nm fluorescence interference; shares compounds with HGIII-sPLA2 inh; BODIPY FL product fluorescence interference, QFRET; inhibition, % at 12.2 µM; 8.5% of 2,000 active; AID 743282;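 active = average inhibition above the solvent-only control mean plus 3 SD, cut at about 6% in these data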;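 also: 0% = DMSO with substrate plus product and 100% = DMSO with substrate alone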
535nm interf DR: 535nm optical interference dose response, HGIII-sPLA2 counter-screen. shares compounds with HGIII-sPLA2 inh. BODIPY FL product fluorescence interference, cell-free. IC50, µM. 240 tested, under 10 active. AID 743455;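 active = IC50 at or below 10 µM; inactive = IC50 above 10 µM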
* hit, by the source's call. A selection: hits, their analogues and other compounds. The true share with any hit is near 3.9%.

How did O=C(NC1CCN(Cc2ccccc2)CC1)c1cc(S(=O)(=O)Nc2ccc(F)cc2)ccc1Cl do in these assays?
PLCb3 inh: -11; PLCg1 inh: 7; HGIII-sPLA2 inh: -16

Results for CCOc1ccc(NC(=O)CSc2ccc(-c3ccccn3)nn2)cc1 ?
PLCb3 inh: -6; HIF act: 0; AHR act: 1; PLCg1 inh: 6; Yeast superoxide: 102; HGIII-sPLA2 inh: 19*; sPLA2 confirm: -5; BODIPY interf: -22

Results for Cc1ccc(C)c(NC(=O)CSc2nc3c(c(=O)n2C)SC(C)C3)c1 (stereo not given) ?
PLCb3 inh: 0; HIF act: 0; AHR act: 0; PLCg1 inh: 0; Yeast superoxide: 118; HGIII-sPLA2 inh: 6

Results for O=C(NCc1ccco1)O[C@@H]1CC[C@@]23CCCN2C(=O)CCC[C@H]3C1 ?
PLCb3 inh: 3; PLCg1 inh: 0; HGIII-sPLA2 inh: 4

What do the screens show for `CC(=O)N1CCN(c2ccc(NCc3ccc(-c4ccc(Br)cc4)o3)cc2)CC1`?
PLCb3 inh: -454; AHR act: -1; PLCg1 inh: -328; Yeast superoxide: 79; HGIII-sPLA2 inh: 20*; sPLA2 confirm: 20*; BODIPY interf: -21

How did C[C@@H]1CN([C@H](C)CO)C(=O)CCCn2nncc2CO[C@@H]1CN(C)C(=O)c1ccccc1 do in these assays?
PLCb3 inh: 1; PLCg1 inh: 0; HGIII-sPLA2 inh: 21*; sPLA2 confirm: -1; BODIPY interf: -5

What do the screens show for `NC(=O)c1sc2nc3c(c(-c4ccco4)c2c1N)CCCC3`?
PLCb3 inh: -90; HIF act: 2; AHR act: 1; PLCg1 inh: -57; Yeast superoxide: 104; HGIII-sPLA2 inh: 20*; sPLA2 confirm: -1; BODIPY interf: -11

What do the screens show for `CCCCN(C(=O)c1cc(Cl)nc2ccccc12)c1c(N)n(CCCC)c(=O)[nH]c1=O`?
PLCb3 inh: -3; HIF act: 1; AHR act: 4; PLCg1 inh: -12; Yeast superoxide: 96; HGIII-sPLA2 inh: 12

What do the screens show for `CCN(CC)c1ccc(NC(=O)C2=CC=CN3CCS(=O)(=O)N=C23)cc1`?
PLCb3 inh: -10; AHR act: 4; PLCg1 inh: -2; Yeast superoxide: 98; HGIII-sPLA2 inh: 21*; sPLA2 confirm: 8; BODIPY interf: 1

Results for O=C(c1cc(-c2ccc(Cl)cc2)on1)N1CCOCC1 ?
PLCb3 inh: 7; HIF act: 0; AHR act: -4; PLCg1 inh: 4; Yeast superoxide: 118; HGIII-sPLA2 inh: 3

What do the screens show for `Oc1c(C(Nc2nccs2)c2ccc(C(F)(F)F)cc2)ccc2cccnc12` (stereo not given)?
PLCb3 inh: -14; HIF act: 58*; PLCg1 inh: -7; HGIII-sPLA2 inh: 40*; sPLA2 confirm: 23*; BODIPY interf: -1

What do the screens show for `CC(C)(C)c1csc(NNC(=O)c2ccc(Cl)cc2)n1`?
PLCb3 inh: -11; HIF act: 2; AHR act: -4; PLCg1 inh: -4; Yeast superoxide: 78; HGIII-sPLA2 inh: 34*; sPLA2 confirm: 45*; BODIPY interf: 4; 535nm interf DR: >122

Results for COc1ccc(C(C)NC(=O)Cc2cccs2)cc1OC (stereo not given) ?
PLCb3 inh: -9; HIF act: -1; AHR act: -1; PLCg1 inh: 2; Yeast superoxide: 101; HGIII-sPLA2 inh: 9

What do the screens show for `O=c1oc(-c2cccc(C(F)(F)F)c2)nn1-c1ccc(C(F)(F)F)cn1`?
PLCb3 inh: -3; HIF act: 0; AHR act: 1; PLCg1 inh: 4; Yeast superoxide: 109; HGIII-sPLA2 inh: 21*; sPLA2 confirm: 42*; BODIPY interf: 25*

How did O=[N+]([O-])c1ccc(O)c(/C=N/NC(=S)Nc2ccc(Cl)cc2Cl)c1 do in these assays?
PLCb3 inh: -9; HIF act: 3; AHR act: 11; PLCg1 inh: 0; Yeast superoxide: 102; HGIII-sPLA2 inh: 40*; sPLA2 confirm: 31*; BODIPY interf: 20*

Results for CC1(C)CC(=O)N(CC(=O)N2CCN(c3ccc(F)cc3)CC2)c2ccccc2S1(=O)=O ?
PLCb3 inh: 0; PLCg1 inh: -1; HGIII-sPLA2 inh: -1

What do the screens show for `COc1ccc(C(=O)Nc2ccccc2)cc1NC(=O)c1ccc([N+](=O)[O-])cc1`?
PLCb3 inh: -3; HIF act: 1; AHR act: 10; PLCg1 inh: 3; Yeast superoxide: 108; HGIII-sPLA2 inh: -11

How did CCOc1cc(N2CCOCC2)c(OCC)cc1NC(=O)c1ccc(OCc2c(C)noc2C)c(OC)c1 do in these assays?
PLCb3 inh: -1; HIF act: 0; AHR act: -1; PLCg1 inh: 2; Yeast superoxide: 111; HGIII-sPLA2 inh: 20*; sPLA2 confirm: 4; BODIPY interf: -30

How did Cc1nn(-c2ccccc2)c2sc(C(=O)NCCc3ccc(Cl)cc3)cc12 do in these assays?
PLCb3 inh: -1; PLCg1 inh: -2; HGIII-sPLA2 inh: -6

What do the screens show for `Cc1cc(C(=O)c2ccc(Cl)cc2)c(NC(=O)CCl)s1`?
PLCb3 inh: 0; HIF act: 0; AHR act: 9; PLCg1 inh: 2; Yeast superoxide: 95; HGIII-sPLA2 inh: 19*; sPLA2 confirm: 3; BODIPY interf: -7

How did Cc1ccccc1NC(=O)[C@@H]1CC(=O)O[C@@H]1c1ccccc1 do in these assays?
PLCb3 inh: 2; PLCg1 inh: 1; HGIII-sPLA2 inh: 4

Results for COc1ccc(N)c2c1C(=O)c1ccccc1C2=O ?
PLCb3 inh: -2; HIF act: 2; AHR act: 2; PLCg1 inh: 0; Yeast superoxide: 106; HGIII-sPLA2 inh: 33*; sPLA2 confirm: 37*; BODIPY interf: 14*

How did Cc1cc(N2CCN(c3ccccc3)CC2)n2ncnc2n1 do in these assays?
PLCb3 inh: 0; HIF act: 0; AHR act: -6; PLCg1 inh: 6; Yeast superoxide: 104; HGIII-sPLA2 inh: 93*; sPLA2 confirm: 0; BODIPY interf: -7

Results for CCCCC(=O)Nc1ccc(C(=O)NNC(=S)NC(=O)c2cccs2)cc1 ?
PLCb3 inh: -2; HIF act: 0; AHR act: 9; PLCg1 inh: -2; Yeast superoxide: 104; HGIII-sPLA2 inh: 24*; sPLA2 confirm: 28*; BODIPY interf: -28; 535nm interf DR: >122
